Assay results reported in PubChem BioAssay (NCI).
About 79,000 compounds went through this panel and 15% of them were active in at least one assay; those are over-represented in the sample as a whole. The source made the active and inactive calls. Cut-off read from the data, not from the text of the source: active = growth inhibition above about 70%; inactive = the rest.

Experiments:
[1] = NCI Yeast Anticancer Drug Screen. Data for the rad52 strain (AID 147);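 note: 0% = growth of vehicle-treated control cultures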; settings: S. cerevisiae rad52 mutant growth inhibition, active compounds read high
Method in brief: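 Genetically altered yeast (DNA damage repair defect) treated with compound; inhibition calculated relative to vehicle.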

[2] = NCI Yeast Anticancer Drug Screen. Data for the wt1 strain (AID 149);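 note: 0% = growth of vehicle-treated wt1 cultures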; settings: S. cerevisiae wt1 strain (SPY 50644) growth inhibition, active compounds read high
Method in brief: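 Each compound is tested on wt1 yeast and the loss of growth versus vehicle gives the inhibition value.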

[3] = NCI Yeast Anticancer Drug Screen. Data for the rad50EPP+ strain (AID 151);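 note: 0% = growth of vehicle-treated control cultures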; settings: S. cerevisiae rad50 mutant strain, active compounds read high
Method in brief: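 Strain rad50EPP+; compound exposure; % growth inhibition vs vehicle.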

[4] = NCI Yeast Anticancer Drug Screen. Data for the mgt1 strain (AID 153); settings: S. cerevisiae mgt1 mutant growth inhibition, active compounds read high
Method in brief: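 Read-out: yeast growth inhibition vs vehicle control. Strain mgt1, drawn from a panel altered in DNA damage repair or cell cycle control.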

[5] = NCI Yeast Anticancer Drug Screen. Data for the rad50 strain (AID 155);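 note: 0% = growth of vehicle-only cultures of the same strain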; settings: S. cerevisiae rad50 strain growth inhibition, active compounds read high
Method in brief: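 Vehicle-treated cultures provide the reference for the growth inhibition reported for compound-exposed, repair-deficient yeast.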

[6] = NCI Yeast Anticancer Drug Screen. Data for the mec2-1 strain (AID 157); settings: S. cerevisiae mec2-1 strain, active compounds read high
Method in brief: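 Cells of the genetically defined mec2-1 yeast strain are incubated with test compound. Inhibition of growth is calculated against vehicle-treated controls.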

[7] = NCI Yeast Anticancer Drug Screen. Data for the rad14 strain (AID 159);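 note: 0% = growth of vehicle-treated control cultures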; settings: S. cerevisiae rad14 strain growth inhibition, active compounds read high
Method in brief: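 Inhibition of growth is reported for a repair-deficient yeast mutant following compound treatment, calculated relative to cultures that received vehicle.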

[8] = NCI Yeast Anticancer Drug Screen. Data for the sgs1 mgt1 strain (AID 161);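 note: 0% = growth of cultures given vehicle only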; settings: S. cerevisiae sgs1 mgt1 strain, active compounds read high
Method in brief: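 Mutant yeast exposed to compound; growth scored against vehicle-only wells.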

[9] = NCI Yeast Anticancer Drug Screen. Data for the CLN2oe strain (AID 163);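 note: 0% = growth of vehicle-only control cultures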; settings: S. cerevisiae CLN2oe strain, active compounds read high
Method in brief: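 Strain altered in cell-cycle control, incubated with compound; growth compared to solvent-treated controls.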

[10] = NCI Yeast Anticancer Drug Screen. Data for the cln2 rad14 strain (AID 165);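 note: 0% = growth equal to vehicle treated cultures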; settings: S. cerevisiae cln2 rad14 strain, active compounds read high
Method in brief: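 The screen exposed genetically defined yeast (cln2 rad14) to test compounds and scored growth inhibition relative to vehicle-treated controls.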

[11] = NCI Yeast Anticancer Drug Screen. Data for the bub3 strain (AID 167); settings: S. cerevisiae bub3 mutant strain, active compounds read high
Method in brief: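 Mutant yeast screening strain plus compound; vehicle-treated cultures serve as the 0% inhibition reference.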

[12] = NCI Yeast Anticancer Drug Screen. Data for the wt2 strain (AID 169); settings: S. cerevisiae wt2 strain growth inhibition, active compounds read high
Method in brief: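 Steps: yeast strain treated with compound; growth recorded; inhibition calculated relative to cultures given vehicle alone.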

[13] = NCI Yeast Anticancer Drug Screen. Data for the mlh1 strain (AID 171);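 note: 0% = growth of vehicle-treated control cultures of the same strain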; settings: S. cerevisiae mlh1 strain growth inhibition, active compounds read high
Method in brief: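 Yeast screen: mutant strain plus compound, growth scored against vehicle control wells.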

[14] = NCI Yeast Anticancer Drug Screen. Data for the sgs1 strain (AID 173);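 note: 0% = growth of vehicle-only control cultures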; settings: S. cerevisiae sgs1 mutant, active compounds read high
Method in brief: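 Inhibition of yeast growth served as the measure. The mutant strain was treated with each compound, and growth was normalised to cultures receiving vehicle alone.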

[15] = NCI Yeast Anticancer Drug Screen. Data for the mlh1 rad18 strain (AID 175); settings: S. cerevisiae mlh1 rad18 strain growth inhibition, active compounds read high
Method in brief: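 Compound-treated yeast growth, normalised to vehicle controls. Strain bears defined DNA repair mutations.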

[16] = NCI Yeast Anticancer Drug Screen. Data for the rad18 strain (AID 177); settings: S. cerevisiae rad18 mutant growth inhibition, active compounds read high
Method in brief: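 Inhibition values reflect reduced yeast growth compared with vehicle-treated controls, using a strain engineered with a DNA damage repair defect.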

[17] = at 5.0 µM (retest, dose inferred, filed as 0.5)
[18] = at 50.0 µM (retest, dose inferred, filed as 5.0)

Measured: growth inhibition

CN(C)CCNC(=O)c1cccc2cc([N+](=O)[O-])ccc12
active: [1]; at 33.0 µM 92% | [1]; at 100.0 µM 96% | [2]; at 33.0 µM 80% | [2]; at 100.0 µM 93% | [3]; at 33.0 µM 91% | [3]; at 100.0 µM 95% | [4]; at 33.0 µM 78% | [4]; at 100.0 µM 92% | [5]; at 11.0 µM 77% | [5]; at 33.0 µM 93% | [5]; [18] 92% | [5]; at 50.0 µM 86.5% | [5]; at 100.0 µM 97% | [6]; at 33.0 µM 70% | [6]; [18] 72% | [6]; at 50.0 µM 82.7% | [6]; at 100.0 µM 93% | [7]; at 33.0 µM 80% | [7]; at 100.0 µM 93% | [8]; at 50.0 µM 84.3% | [9]; at 100.0 µM 84% | [10]; at 50.0 µM 71% | [11]; at 50.0 µM 82.8% | [11]; at 100.0 µM 85% | [12]; at 100.0 µM 87% | [13]; at 100.0 µM 92% | [14]; at 33.0 µM 79% | [14]; at 100.0 µM 93% | [15]; [18] 86% | [16]; at 33.0 µM 70% | [16]; at 100.0 µM 90%
inactive: [1]; at 1.2 µM 14% | [1]; at 3.7 µM 20% | [1]; at 11.0 µM 61% | [2]; at 1.2 µM 13% | [2]; at 3.7 µM 8% | [2]; at 11.0 µM 41% | [3]; at 1.2 µM 5% | [3]; at 3.7 µM 21% | [3]; at 11.0 µM 64% | [4]; at 1.2 µM -1% | [4]; at 3.7 µM 4% | [4]; at 11.0 µM 33% | [5]; at 1.2 µM 35% | [5]; at 3.7 µM 42% | [5]; [17] 38% | [6]; at 1.2 µM -6% | [6]; at 3.7 µM 8% | [6]; [17] 11% | [6]; at 11.0 µM 20% | [7]; at 1.2 µM -1% | [7]; at 3.7 µM 10% | [7]; at 11.0 µM 47% | [8]; [17] -2% | [8]; [18] 68% | [9]; at 1.2 µM 15% | [9]; at 3.7 µM 20% | [9]; at 11.0 µM 43% | [9]; at 33.0 µM 56% | [10]; [17] 23% | [10]; [18] 55% | [11]; at 1.2 µM -12% | [11]; at 3.7 µM -27% | [11]; [17] 8% | [11]; at 11.0 µM -18% | [11]; at 33.0 µM 51% | [11]; [18] 67% | [12]; at 1.2 µM -13% | [12]; at 3.7 µM -10% | [12]; at 11.0 µM 5% | [12]; at 33.0 µM 60% | [13]; at 1.2 µM -7% | [13]; at 3.7 µM 6% | [13]; at 11.0 µM 33% | [13]; at 33.0 µM 69% | [14]; at 1.2 µM 16% | [14]; at 3.7 µM 22% | [14]; at 11.0 µM 49% | [15]; [17] 18% | [15]; at 50.0 µM 45.6% | [16]; at 1.2 µM 7% | [16]; at 3.7 µM 5% | [16]; at 11.0 µM 23%

CNCCCNc1c2ccccc2nc2cccc([N+](=O)[O-])c12
active: [1]; at 1.2 µM 83% | [1]; at 3.7 µM 85% | [1]; at 11.0 µM 90% | [1]; at 33.0 µM 94% | [1]; at 100.0 µM 96% | [2]; at 11.0 µM 77% | [2]; at 33.0 µM 92% | [2]; at 100.0 µM 97% | [3]; at 3.7 µM 89% | [3]; at 11.0 µM 96% | [3]; at 33.0 µM 97% | [3]; at 100.0 µM 98% | [4]; at 11.0 µM 72% | [4]; at 33.0 µM 94% | [4]; at 100.0 µM 97% | [5]; at 1.2 µM 73% | [5]; at 3.7 µM 82% | [5]; [17] 77% | [5]; at 11.0 µM 91% | [5]; at 33.0 µM 93% | [5]; [18] 95% | [5]; at 50.0 µM 84.8% | [5]; at 100.0 µM 96% | [6]; at 3.7 µM 87% | [6]; [17] 89% | [6]; at 11.0 µM 92% | [6]; at 33.0 µM 95% | [6]; [18] 97% | [6]; at 50.0 µM 91% | [6]; at 100.0 µM 97% | [7]; at 1.2 µM 84% | [7]; at 3.7 µM 93% | [7]; at 11.0 µM 96% | [7]; at 33.0 µM 96% | [7]; at 100.0 µM 97% | [8]; [17] 87% | [8]; [18] 96% | [8]; at 50.0 µM 91.2% | [9]; at 11.0 µM 80% | [9]; at 33.0 µM 93% | [9]; at 100.0 µM 97% | [10]; [17] 77% | [10]; [18] 95% | [10]; at 50.0 µM 91.3% | [11]; at 11.0 µM 92% | [11]; at 33.0 µM 98% | [11]; [18] 96% | [11]; at 50.0 µM 85.8% | [11]; at 100.0 µM 99% | [12]; at 11.0 µM 86% | [12]; at 33.0 µM 97% | [12]; at 100.0 µM 99% | [13]; at 11.0 µM 72% | [13]; at 33.0 µM 94% | [13]; at 100.0 µM 97% | [14]; at 3.7 µM 84% | [14]; at 11.0 µM 92% | [14]; at 33.0 µM 92% | [14]; at 100.0 µM 95% | [15]; [17] 88% | [15]; [18] 96% | [15]; at 50.0 µM 85.3% | [16]; at 1.2 µM 92% | [16]; at 3.7 µM 95% | [16]; at 11.0 µM 93% | [16]; at 33.0 µM 95% | [16]; at 100.0 µM 96%
inactive: [2]; at 1.2 µM 2% | [2]; at 3.7 µM 28% | [3]; at 1.2 µM 43% | [4]; at 1.2 µM 18% | [4]; at 3.7 µM 42% | [6]; at 1.2 µM 41% | [9]; at 1.2 µM -1% | [9]; at 3.7 µM 28% | [11]; at 1.2 µM -12% | [11]; at 3.7 µM 38% | [11]; [17] 21% | [12]; at 1.2 µM 2% | [12]; at 3.7 µM 23% | [13]; at 1.2 µM 18% | [13]; at 3.7 µM 42% | [14]; at 1.2 µM 67%
